Test results reported in PubChem BioAssay.
Activity calls are given as the source filed them.

Assays:
[1] = tested on: Plasmodium falciparum Sir2 (PF13_0152, Sir2A); experiment: Plasmodium falciparum Sir2A binding compounds – biochemical, small-molecule microarray, 635 nm fluorescence, primary screen (AID 1098); details: fluorescence 635 nm, higher = more signal;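 further: score merges spot fluorescence intensity with its signal-to-noise ratio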
[2] = probe aDKK1 binding to arrayed compounds – biochemical, biotinylated probe, 635/667 nm fluorescence, primary screen (AID 1099); details: small-molecule microarray, higher = more signal;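 further: score merges 667nm spot fluorescence with signal to noise across triplicate slides; reference of the scale not given here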
[3] = probe aCHRDL2 binding to arrayed compounds – biochemical, biotinylated probe, 635/667 nm fluorescence, primary screen (AID 1100); details: small-molecule microarray, higher = more signal
[4] = change in splice reporter luminescence, either direction, cell-based, HEK293, spliceosome inhibition project, primary screen (AID 1101); details: HEK293 splicing luciferase reporter, 24 h, higher = more signal, called active from +8 up or from −8 down;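 further: HEK293 cells carrying a splicing-competent luciferase reporter gene; test concentration not given here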
[5] = target: Fibroblast growth factor 10 (Homo sapiens) (UniProt O15520); experiment: compounds binding fibroblast growth factor 10 – biochemical, small-molecule microarray, 635 nm fluorescence, primary screen (AID 1102); details: FGF10 binding, fluorescence 635 nm, higher = more signal
[6] = tested on: glycogen synthase kinase-3 (GSK3A per assay name; protocol says GSK3B); experiment: compounds binding glycogen synthase kinase-3 – biochemical, small-molecule microarray, 635 nm fluorescence, GSK3A, primary screen (AID 1103); details: fluorescence 635 nm, higher = more signal; further: the record names both GSK3A and GSK3B
[7] = target: Epidermal growth factor receptor (Homo sapiens) (UniProt P00533); experiment: compounds binding epidermal growth factor receptor – biochemical, small-molecule microarray, 635 nm fluorescence, primary screen (AID 1104); details: EGFR binding, higher = more signal;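 further: score merges 667 nm emission intensity with spot signal to noise over triplicate slides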
[8] = target: Follistatin-related protein 3 (Homo sapiens) (UniProt O95633); experiment: compounds binding follistatin-related protein 3 – biochemical, small-molecule microarray, 635 nm fluorescence, primary screen (AID 1105); details: FSTL3 binding, higher = more signal;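 further: score merges emission near 667 nm and signal to noise per printed spot across three slides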
[9] = target: Dickkopf-related protein 1 (Homo sapiens) (UniProt O94907); experiment: small molecules binding DKK1 protein – biochemical, small-molecule microarray, 635 nm fluorescence scan, primary screen (AID 1106); details: higher = more signal;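 further: score merges emission near 667 nm with signal to noise over three replicate slides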
[10] = tested on: Inhibin beta A chain (activin A); experiment: small molecules binding activin A – biochemical, small-molecule microarray, 635 nm fluorescence scan, primary screen (AID 1107); details: INHBA, higher = more signal;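 further: mouse activin A protein probed at 4.33 µg/mL on printed slides; score merges bound-protein fluorescence near 667 nm with spot signal-to-noise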

Sequence of Epidermal growth factor receptor (Homo sapiens) (P00533 whole entry, looked up): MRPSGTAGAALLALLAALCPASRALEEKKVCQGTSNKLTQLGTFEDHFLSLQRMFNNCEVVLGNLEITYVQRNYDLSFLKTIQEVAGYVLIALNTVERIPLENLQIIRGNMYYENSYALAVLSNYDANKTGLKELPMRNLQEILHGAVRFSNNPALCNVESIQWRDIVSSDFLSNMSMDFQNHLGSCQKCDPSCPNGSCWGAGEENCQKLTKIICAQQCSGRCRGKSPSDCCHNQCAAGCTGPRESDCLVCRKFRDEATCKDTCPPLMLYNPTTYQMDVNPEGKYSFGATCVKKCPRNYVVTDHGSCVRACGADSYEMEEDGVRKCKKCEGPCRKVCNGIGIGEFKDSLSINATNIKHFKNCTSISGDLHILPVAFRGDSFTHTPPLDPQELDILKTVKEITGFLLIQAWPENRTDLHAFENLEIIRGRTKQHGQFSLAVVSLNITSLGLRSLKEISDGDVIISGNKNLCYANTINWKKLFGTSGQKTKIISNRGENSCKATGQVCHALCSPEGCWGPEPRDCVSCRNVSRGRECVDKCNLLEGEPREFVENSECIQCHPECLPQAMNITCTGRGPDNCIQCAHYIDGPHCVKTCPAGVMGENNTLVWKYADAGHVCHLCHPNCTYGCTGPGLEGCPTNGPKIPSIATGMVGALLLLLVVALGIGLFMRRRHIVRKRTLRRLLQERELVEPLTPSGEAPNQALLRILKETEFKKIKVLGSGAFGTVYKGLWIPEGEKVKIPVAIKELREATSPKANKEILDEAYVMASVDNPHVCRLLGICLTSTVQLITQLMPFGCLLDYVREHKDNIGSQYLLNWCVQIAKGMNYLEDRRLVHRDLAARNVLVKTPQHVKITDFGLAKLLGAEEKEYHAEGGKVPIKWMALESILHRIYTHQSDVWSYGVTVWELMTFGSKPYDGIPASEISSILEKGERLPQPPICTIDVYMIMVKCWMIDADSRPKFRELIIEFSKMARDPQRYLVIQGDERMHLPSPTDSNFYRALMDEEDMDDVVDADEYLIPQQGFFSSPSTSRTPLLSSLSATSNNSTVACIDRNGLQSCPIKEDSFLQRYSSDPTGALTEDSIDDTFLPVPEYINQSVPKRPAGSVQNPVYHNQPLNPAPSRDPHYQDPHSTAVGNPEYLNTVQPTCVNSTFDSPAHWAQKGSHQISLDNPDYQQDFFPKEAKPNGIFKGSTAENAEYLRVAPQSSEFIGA
Sequence of Dickkopf-related protein 1 (Homo sapiens) (O94907 whole entry, looked up): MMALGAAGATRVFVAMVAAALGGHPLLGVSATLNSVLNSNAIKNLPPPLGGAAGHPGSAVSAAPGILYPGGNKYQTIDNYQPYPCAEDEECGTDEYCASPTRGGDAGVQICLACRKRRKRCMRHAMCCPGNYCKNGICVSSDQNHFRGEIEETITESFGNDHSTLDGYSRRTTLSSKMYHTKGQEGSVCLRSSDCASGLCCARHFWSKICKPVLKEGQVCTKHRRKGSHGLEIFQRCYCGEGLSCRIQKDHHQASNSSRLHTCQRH
Sequence of Fibroblast growth factor 10 (Homo sapiens) (O15520 whole entry, looked up): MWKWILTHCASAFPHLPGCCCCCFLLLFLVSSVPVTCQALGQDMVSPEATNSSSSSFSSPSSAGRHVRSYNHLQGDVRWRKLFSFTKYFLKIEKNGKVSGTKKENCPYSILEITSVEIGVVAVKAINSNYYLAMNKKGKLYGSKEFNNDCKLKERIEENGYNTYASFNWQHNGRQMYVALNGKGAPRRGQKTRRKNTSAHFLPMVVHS
Sequence of Follistatin-related protein 3 (Homo sapiens) (O95633 whole entry, looked up): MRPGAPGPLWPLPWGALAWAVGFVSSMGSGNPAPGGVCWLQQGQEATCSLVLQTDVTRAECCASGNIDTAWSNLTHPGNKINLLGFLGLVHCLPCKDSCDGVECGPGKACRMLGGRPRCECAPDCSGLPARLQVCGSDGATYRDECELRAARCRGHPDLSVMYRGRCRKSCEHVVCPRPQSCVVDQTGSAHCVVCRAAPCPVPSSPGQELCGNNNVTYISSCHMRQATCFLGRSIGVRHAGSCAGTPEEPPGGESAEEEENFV

Compound	composite z-score [1]	composite z-score [2]	composite z-score [3]	z-score [4]	composite z-score [5]	composite z-score [6]	composite z-score [7]	composite z-score [8]	composite z-score [9]	composite z-score [10]
COC(=O)c1nc2oc1CC[C@@H](CO)NC(=O)N(C)Cc1cnnn1C[C@H](Cc1ccccc1)NC2=O	1.81	-0.148	0.106	-0.495 (inactive)	-0.0412	-1.05	-0.913	0.228	-0.682	0.139
COC(=O)c1c(CC[C@@H](CO)NC(=O)N2CCC[C@H]2Cn2cc(Cc3ccccc3)nn2)oc(C(C)=O)c1C(=O)OC	0.787	-0.0956	-0.553	-0.311 (inactive)	0.572	0.0908	-0.0867	0.92	0.135	0.268
COC(=O)[C@@]1(Cc2ccc(OC)cc2)[C@H]2c3cc(C(=O)N(C)C)n(CCO)c3C[C@H]2CN1C(=O)c1ccccc1	0.137	1.14	1.27	0.994 (inactive)	0.0882	-0.402	-0.735	-0.42	-1.18	1.07
C=C(C)C1CCC(C(O)C2C=CC3C(=O)N(C)C(=O)C3N2N2CCCCC2)CC1 (stereo not given)	0.925	0.145	0.67	0.929 (inactive)	0.853	1.3	1.16	1.35	0.986	1.42
COC(=O)[C@@]1(Cc2ccccc2N=[N+]=[N-])N=C(c2ccc(OCCCO)cc2)O[C@H]1c1ccccc1N=[N+]=[N-]	1.52	0.793	1	7.07 (inactive)	0.386	0.65	-0.098	0.419	0.0345	1.31
O=C(NCC(F)(F)F)[C@@H]1c2ccccc2C(=O)N(Cc2cc(F)cc(C(F)(F)F)c2)[C@H]1c1ccc(CO)cc1	0.251	-0.0632	0.941	0.408 (inactive)	-0.788	-0.587	-1.12	-1.29	-1.39	-0.53
C[C@]1(C(=O)NC2CC2)c2ccccc2C(=O)N(Cc2ccccc2)[C@H]1c1ccc(CO)cc1	1.13	0.432	0.951	-0.502 (inactive)	-1.01	-0.84	-1.12	-0.761	-0.594	-0.0478
[N-]=[N+]=NCc1ccccc1C[C@@]1(C(=O)N2CCOCC2)N=C(c2ccc(OCCCO)cc2)O[C@@H]1c1ccccc1	0.511	0.881	1.18	-0.691 (inactive)	1.03	1.28	0.0805	-0.14	-0.519	0.686
COCCOC(=O)N1C(=O)[C@@]2(c3cc(C#Cc4ccc(OC)cc4)ccc31)[C@H](C(=O)Nc1nc3ccccc3s1)[C@H]1C(=O)O[C@H](c3ccccc3)[C@H](c3ccccc3)N1[C@@H]2c1ccc(O)cc1	1.48	0.166	-0.0767	-0.591 (inactive)	1.39	1.29	0.571	1.24	0.875	0.318
COc1cc2c(cc1OC)CN(C(=O)[C@@H]1[C@H]3C(=O)O[C@H](c4ccccc4)[C@H](c4ccccc4)N3[C@H](c3ccc(OCCO)cc3)[C@@]13C(=O)Nc1ccccc13)CC2	1.41	0.0269	0.0159	0.576 (inactive)	1.4	1.17	0.399	1.07	0.343	0.508
CC(C)(C)OC(=O)CC[C@]1(C(=O)NCc2ccccc2)N=C(c2ccc(OCCCO)cc2)O[C@H]1c1ccccc1CN=[N+]=[N-]	1.45	0.242	0.545	0.22 (inactive)	1.22	1.36	0.227	1.37	0.133	0.554
CCCNC(=O)[C@@H]1c2ccccc2C(=O)N(C(C)C)[C@H]1c1ccc(CO)cc1	0.32	0.02	0.933	0.844 (inactive)	-0.342	-0.307	-0.87	-0.961	-0.375	0.534
COC(=O)[C@@]1(Cc2ccc(F)cc2)[C@H]2c3cc(C(=O)N4CCCC4)n(CCc4ccc(O)c(O)c4)c3C[C@H]2CN1C(=O)c1ccccc1	0.391	1.8	1.04	-2.62 (inactive)	-0.206	-1.73	-0.0942	-0.457	-0.359	1.1
C[N+](C)(C)CCCC[C@@H]1NC(=O)[C@H]2C[C@@H](C(=O)NCCCCCCN)[C@@H](c3ccc(O)cc3)N2C1=O	1.38	0.608	0.659	0.587 (inactive)	0.687	1.3	-0.397	-0.0878	0.0717	-0.695
C=C(C(=O)CC[C@@H](OC(C)=O)c1ccc(CO)o1)C(C)C	-0.78	-0.418	-0.298	0.993 (inactive)	0.826	0.482	-0.289	1.39	0.536	1.41
COc1ccc(C(O)C2C=CC3C(=O)N(c4ccccc4)C(=O)C3N2Nc2ccc([N+](=O)[O-])cc2)cc1 (stereo not given)	1.43	1.37	1.23	0.304 (inactive)	0.774	0.998	0.0207	0.952	-0.655	0.918
CC(CO)N1C(=O)[C@@H]2[C@H]3C(=O)OCC=C[C@H]3OC23C=CCN(Cc2ccccc2)C(=O)[C@@H]13 (stereo not given in full)	0.978	-0.321	0.247	-1.11 (inactive)	-0.49	-1.23	-1.18	-0.578	-0.567	0.056
CC(CO)N1C(=O)[C@@H]2[C@H]3C(=O)OCC=C[C@H]3OC23C=CCN(C(C)(C)C)C(=O)[C@@H]13 (stereo not given in full)	0.115	-0.323	0.129	0.74 (inactive)	-0.0566	-0.764	-1.14	-0.205	-0.496	-0.197
CO[C@H]1O[C@H](CO)[C@@H](OC(=O)Nc2ccc3c(c2)OCO3)[C@H](OC(=O)c2cc3ccccc3[nH]2)[C@H]1OC(=O)c1cc2ccccc2[nH]1	0.787	-0.0268	-0.161	-1.87 (inactive)	0.247	-0.0406	-0.194	0.238	0.283	1.46
CC(CO)N1C(=O)[C@@H]2[C@H]3C(=O)OCC=C[C@H]3OC23C=CCN(CCN2CCOCC2)C(=O)[C@@H]13 (stereo not given in full)	1.12	-0.373	-0.646	0.497 (inactive)	-0.199	0.248	-0.101	0.152	0.439	0.777
O[C@@H](Cc1ccccc1)[C@@H](/C=C/C1CC1)N(CC#Cc1ccccc1)Cc1cccc(Cl)c1	-0.546	0.232	1.34	-1.61 (inactive)	-1.72	-1.01	-1.69	-1.54	-1.49	0.285
O=C(NCCCCCNC(=O)/C(Cc1ccccc1)=N/O)OCc1ccccc1	-0.263	-0.314	-0.603	-1.54 (inactive)	0.0434	-0.201	0.445	0.206	0.229	-0.182
COCCOC(=O)N1C(=O)[C@@]2(c3cc(C#CCCO)ccc31)[C@H](C(=O)Nc1nc3ccccc3s1)[C@H]1C(=O)O[C@H](c3ccccc3)[C@H](c3ccccc3)N1[C@@H]2c1ccccc1OCCO	1.42	0.331	0.411	0.0499 (inactive)	1.12	1.08	0.561	1.11	0.452	0.923
CCCCN1CC=CC23O[C@@H]4/C=C\CCC(C)OC(=O)C4[C@H]2C(=O)N(C(CO)C(C)C)[C@@H]3C1=O (stereo not given in full)	1.73	-0.207	-0.176	0.0563 (inactive)	0.384	0.347	-0.474	0.167	0.125	1.14
CCOC(=O)c1ccc(NC(=O)O[C@H]2[C@H](OC(=O)Nc3ccc4c(c3)OCO4)[C@@H](OC(=O)Nc3ccc4c(c3)OCO4)[C@@H](OC)O[C@@H]2CO)cc1	1.41	0.164	0.157	-0.616 (inactive)	1.4	1.33	0.308	1.49	0.624	0.51
C=CCN1Cc2ccccc2[C@H]2OC(c3ccc(OCCCO)cc3)=N[C@@]2(CC=C)C1=O	0.911	0.406	1.09	-0.308 (inactive)	1.4	1.28	0.901	1.42	1.67	1.39
COc1cc(OC)c(C(O)C2C=CC3C(=O)N(C)C(=O)C3N2NC(=O)OC(C)(C)C)cc1Br (stereo not given)	1.07	0.993	1.15	1.51 (inactive)	1.32	1.33	0.26	1.41	0.057	0.594
COC(=O)[C@@]1(Cc2ccccc2)[C@H]2c3cc(C(=O)N(C)C)n(Cc4c(CO)[nH]cc(C)c4=O)c3C[C@H]2CN1C(=O)c1ccccc1	0.42	0.183	0.528	1.06 (inactive)	0.422	-0.0088	-0.0555	-0.237	-0.296	1.1
CC1CC/C=C\[C@H]2OC34C=CCN(c5ccc(Cl)cc5)C(=O)[C@H]3N(CCCCCO)C(=O)[C@]4(C)C2C(=O)O1 (stereo not given in full)	0.925	-0.153	0.648	0.4 (inactive)	-1.04	-0.798	-1.24	-0.888	-1.98	-0.497
C[N+](C)(C)CCCCCCNC(=O)[C@H]1C[C@H]2C(=O)N[C@@H](Cc3ccccc3)C(=O)N2[C@H]1c1ccc(O)cc1	1.27	-0.265	-0.534	-0.0288 (inactive)	0.98	0.637	0.192	0.894	0.834	0.445
